Reference: PubChem BioAssay (EPA / NIEHS)
The source made the active and inactive calls. The calls were made as follows: active = hit-call score of the fitted dose curve at least 0.9, where 1 is the maximum; inactive = score below 0.9.

How the values were obtained:
[1] = read-out: Human Leukocyte Antigen - DR isotype (HLADR), HLA-DRA (gene 3122); assay: BSK_3C_HLADR: BioMAP Diversity Plus: 3C Assay for Human Leukocyte Antigen - DR isotype (HLADR) Biomarker Activity (AID 2283019); conditions: primary human endothelial cells (HUVEC); actives raise or lower the signal
In short: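 Compound added to primary HUVEC cultures, 24 h incubation, then HLA-DR determined by ELISA; endpoint derived by bidirectional fitting relative to DMSO negative control.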

[2] = read-out: Interleukin-8 (IL8), CXCL8 (gene 3576); assay: BSK_3C_IL8: BioMAP Diversity Plus: 3C Assay for Interleukin-8 (IL8) Biomarker Activity (AID 2283020); conditions: primary human endothelial cells (HUVEC); actives raise or lower the signal
In short: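 HUVEC, 3C stimulation; 24 h compound exposure; IL-8 read by ELISA; gain or loss of signal fitted relative to DMSO control.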

[3] = read-out: Monokine induced gamma interferon (MIG), CXCL9 (gene 4283); assay: BSK_3C_MIG: BioMAP Diversity Plus: 3C Assay for Monokine induced gamma interferon (MIG) Biomarker Activity (AID 2283021); conditions: primary human endothelial cells (HUVEC); actives raise or lower the signal
In short: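 HUVEC, 3C system; 24 h chemical exposure; MIG by ELISA; bidirectional fit vs DMSO baseline.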

[4] = read-out: Matrix Metallopeptidase 1 (MMP1), MMP1 (gene 4312); assay: BSK_BE3C_MMP1: BioMAP Diversity Plus: BE3C Assay for Matrix Metallopeptidase 1 (MMP1) Biomarker Activity (AID 2283024); conditions: primary human bronchial epithelial cells; actives raise or lower the signal
In short: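 ELISA read-out of MMP1 in human lung bronchial epithelial primary cultures, 24 h post-dose; bidirectional curve fit vs DMSO baseline, gain or loss of signal scored.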

[5] = BSK_3C_Vis: BioMAP Diversity Plus: 3C Assay for Morphology Visualization (AID 2283025); conditions: primary human endothelial cells (HUVEC);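 also: fitted both ways so gain or loss versus DMSO counts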;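 as to AC50: light microscopy image of cell morphology used as background control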
In short: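 HUVEC, 3C system; light microscopy of morphology at 24 h post-dose. Bidirectional fit vs DMSO baseline. Secondary readout, background-control function.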

[6] = read-out: Pselectin, SELP (gene 6403); assay: BSK_4H_Pselectin: BioMAP Diversity Plus: 4H Assay for Pselectin Biomarker Activity (AID 2283026); conditions: primary human endothelial cells (HUVEC); actives raise or lower the signal
In short: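 HUVEC, 24 h chemical exposure; P-selectin read by ELISA. Bidirectional curve fit vs DMSO baseline; gain or loss of signal scored.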

[7] = BSK_4H_SRB: Viability Assessment in the BioMAP Diversity Plus: 4H Assay (AID 2283027); conditions: primary human endothelial cells (HUVEC);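 also: cells exposed to compound for 24 h before staining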;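 as to AC50: curves fitted both ways versus DMSO so AC50 may be loss or gain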
In short: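 Cytotoxicity readout: sulforhodamine B (0.1%) staining of total protein after 10% TCA fixation, measured at 560 nm in human umbilical vein endothelium at 24 h. DMSO set the baseline; fitting was bidirectional.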

[8] = read-out: Thrombomodulin, THBD (gene 7056); assay: BSK_3C_Thrombomodulin: BioMAP Diversity Plus: 3C Assay for Thrombomodulin Biomarker Activity (AID 2283029); conditions: primary human endothelial cells (HUVEC); actives raise or lower the signal
In short: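 HUVEC, 3C conditions; compound 24 h; thrombomodulin by ELISA; bidirectional curve fit vs DMSO baseline; parallel SRB total-protein staining for cytotoxicity.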

[9] = read-out: Urokinase-type plasminogen activator receptor (uPAR), PLAUR (gene 5329); assay: BSK_4H_uPAR: BioMAP Diversity Plus: 4H Assay for Urokinase-type plasminogen activator receptor (uPAR) Biomarker Activity (AID 2283030); conditions: primary human endothelial cells (HUVEC); actives raise or lower the signal
In short: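 Endpoint derived via bidirectional curve fitting against DMSO baseline; readout was ELISA detection of uPAR on umbilical vein endothelial cells at 24 h post-treatment, with SRB-stained parallel cultures assessing cytotoxicity.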

[10] = read-out: Vascular endothelial growth factor receptor 2 (Homo sapiens) (UniProt P35968); assay: BSK_4H_VEGFRII: BioMAP Diversity Plus: 4H Assay for Vascular endothelial growth factor receptor 2 (VEGFR2) Biomarker Activity (AID 2283031); conditions: primary human endothelial cells (HUVEC); actives raise or lower the signal
In short: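 In this multiplexed HUVEC system, biomarker ELISA was performed after 24 h chemical exposure. Parallel SRB staining (TCA fixation, 560 nm) tracked cytotoxicity; DMSO served as baseline.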

[11] = read-out: Human Leukocyte Antigen - DR isotype (HLADR), HLA-DRA (gene 3122); assay: BSK_BE3C_HLADR: BioMAP Diversity Plus: BE3C Assay for Human Leukocyte Antigen - DR isotype (HLADR) Biomarker Activity (AID 2283032); conditions: primary human bronchial epithelial cells; actives raise or lower the signal
In short: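 Primary human bronchial epithelial cells (BE3C); 24 h chemical exposure; HLA-DR by ELISA; bidirectional curve fit vs DMSO baseline.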

[12] = read-out: Interferon-gamma inducible Protein 10 (IP10), CXCL10 (gene 3627); assay: BSK_BE3C_IP10: BioMAP Diversity Plus: BE3C Assay for Interferon-gamma inducible Protein 10 (IP10) Biomarker Activity (AID 2283034); conditions: primary human bronchial epithelial cells; actives raise or lower the signal
In short: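 ELISA readout of IP-10 in BE3C system: primary human bronchial epithelial cells, 24 h post-dosing; bidirectional curve fit vs DMSO baseline.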

[13] = read-out: Monokine induced gamma interferon (MIG), CXCL9 (gene 4283); assay: BSK_BE3C_MIG: BioMAP Diversity Plus: BE3C Assay for Monokine induced gamma interferon (MIG) Biomarker Activity (AID 2283035); conditions: primary human bronchial epithelial cells; actives raise or lower the signal
In short: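 hu bronchial epithelial 1° cells, 24 h cpd; MIG by ELISA; bidirectional fit, DMSO = baseline.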

[14] = read-out: Transforming growth factor beta 1 (TGFb1), TGFB1 (gene 7040); assay: BSK_BE3C_TGFb1: BioMAP Diversity Plus: BE3C Assay for Transforming growth factor beta 1 (TGFb1) Biomarker Activity (AID 2283036;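 also: TGF-b1 protein level measured by ELISA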); conditions: primary human bronchial epithelial cells; actives raise or lower the signal
In short: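 Read-out: ELISA for TGF-b1 in primary human bronchial epithelial cultures, 24 h post-dose. Bidirectional curve fitting vs DMSO control; gain or loss of signal both scored.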

[15] = read-out: Plasminogen activator inhibitor-1 (PAI1), SERPINE1 (gene 5054); assay: BSK_BE3C_PAI1: BioMAP Diversity Plus: BE3C Assay for Plasminogen activator inhibitor-1 (PAI1) Biomarker Activity (AID 2283037); conditions: primary human bronchial epithelial cells; actives raise or lower the signal
In short: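 ELISA read-out of PAI-1 from human bronchial epithelial primary cells, 24 h post-dosing; bidirectional curve fit vs DMSO baseline, gain or loss of signal scored.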

[16] = read-out: urokinase plasminogen activator (uPA), PLAU (gene 5328); assay: BSK_BE3C_uPA: BioMAP Diversity Plus: BE3C Assay for urokinase plasminogen activator (uPA) Biomarker Activity (AID 2283038); conditions: primary human bronchial epithelial cells; actives raise or lower the signal
In short: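 Using confluent primary human lung bronchial epithelial cultures, we dosed chemicals, waited 24 h, then ran a uPA ELISA, fitting bidirectionally against DMSO.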

[17] = read-out: Urokinase-type plasminogen activator receptor (uPAR), PLAUR (gene 5329); assay: BSK_BE3C_uPAR: BioMAP Diversity Plus: BE3C Assay for Urokinase-type plasminogen activator receptor (uPAR) Biomarker Activity (AID 2283039); conditions: primary human bronchial epithelial cells; actives raise or lower the signal
In short: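 ELISA readout of uPAR on human lung primary bronchial epithelial cells, 24 h post-dosing. Bidirectional curve fit relative to DMSO vehicle baseline; gain or loss of signal both scored.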

[18] = BSK_BE3C_SRB: Viability Assessment in the BioMAP Diversity Plus: BE3C Assay (AID 2283028); conditions: primary human bronchial epithelial cells;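 also: measured 24 h after chemical dosing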
In short: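 SRB total-protein staining (0.1%, after TCA fixation) of chemically dosed human bronchial epithelial primary cells at 24 h; DMSO serves as the negative control for bidirectional curve fitting.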

[19] = read-out: Vascular cell adhesion molecule 1 (VCAM1), VCAM1 (gene 7412); assay: BSK_4H_VCAM1: BioMAP Diversity Plus: 4H Assay for Vascular cell adhesion molecule 1 (VCAM1) Biomarker Activity (AID 2283033); conditions: primary human endothelial cells (HUVEC); actives raise or lower the signal;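 also: cell-surface VCAM-1 protein measured by ELISA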
In short: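 HUVEC, 24 h post-dose; VCAM-1 by ELISA. Bidirectional curve fit vs DMSO baseline. Parallel SRB total-protein stain (0.1% SRB after 10% TCA fixation, 560 nm) for cytotoxicity.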

Measured: AC50

O=C(c1ccccc1)C1CCCCC1
inactive: [1] | [2] | [3] | [4] | [5] | [6] | [7] | [8] | [9] | [10] | [11] | [12] | [13] | [14] | [15] | [16] | [17]

CC(C)(C)[C@@H](O)[C@@H](Cc1ccc(Cl)cc1)n1cncn1
inactive: [2] | [3] | [4] | [6] | [7] | [18] | [8] | [9] | [10] | [11] | [12] | [13] | [14] | [15] | [16] | [17]
active: [1] 7110 nM | [5] 39000 nM

COC(=O)c1ccccc1S(=O)(=O)NC(=O)Nc1nc(OC(F)F)cc(OC(F)F)n1
inactive: [1] | [2] | [3] | [4] | [5] | [6] | [7] | [18] | [8] | [9] | [10] | [11] | [12] | [13] | [14] | [15] | [16] | [17]

O=C(Nc1ccc([N+](=O)[O-])cc1Cl)c1cc(Cl)ccc1O
inactive: [2] | [3] | [4] | [10] | [14] | [15]
active: [1] 169 nM | [6] 302 nM | [7] 516 nM | [8] 148 nM | [9] 148 nM | [11] 148 nM | [12] 302 nM | [13] 148 nM | [17] 148 nM

C[C@]12C[C@H](O)[C@H]3[C@@H](CCC4=CC(=O)CC[C@@]43C)[C@@H]1CC[C@@H]2C(=O)CO
inactive: [1] | [2] | [3] | [4] | [5] | [6] | [7] | [8] | [9] | [10] | [11] | [13] | [14] | [15] | [16] | [17]
active: [12] 34800 nM

OB(O)O
inactive: [1] | [2] | [3] | [4] | [5] | [6] | [7] | [8] | [9] | [10] | [11] | [19] | [12] | [13] | [14] | [15] | [16] | [17]

CCNc1nc(N)nc(Cl)n1
inactive: [1] | [2] | [3] | [4] | [5] | [6] | [7] | [18] | [8] | [9] | [10] | [11] | [12] | [13] | [14] | [15] | [17]
active: [16] 10900 nM
